# Assay outcomes: PubChem BioAssay, Broad Institute
# aSyn 5UTR act: Activators via SNCA 5'UTR binding, MLPCN; 300,000 tested, 7.1% active; activity score, % (tested at 7.5 µM), hits read low; alpha-synuclein 5'UTR reporter, activators screen; AID 1814, 2009; in the data active = activity score below about -60%
# The depositor's hits bear a star. Many of the other results were omitted from the sample, so hits are more common in it than they were.
SMILES,aSyn 5UTR act
Cc1oc(C(C)(C)C)cc1C(=O)Nc1ccc2c(c1)OCCO2,-178.9*
COc1ccc(C(=O)/C=C\c2ccc(NC(=O)c3cccs3)cc2)cc1,-129.4*
Cc1ccc2cc(NC(=O)c3ccc(C(C)(C)C)cc3)ccc2n1,-63.2*
COc1ccccc1-c1cc(C(=O)Nc2cc(C)on2)no1,-146.1*
O=C(Cn1cnc2c(oc3nc4c(cc32)CCCC4)c1=O)Nc1cccc(Cl)c1,66.3
O=CC1=C(c2ccccc2)Oc2ccccc2O1,-61.8*
Fc1ccc(CSc2nnc(-c3ccccn3)o2)cc1,-196.1*
O=C(Nc1ccc(O)cc1)c1c(O)c2c([nH]c1=O)CCCC2,-131.0*
COC(=O)C(Cc1ccc(OC(=O)c2ccccc2C)cc1)N1Cc2ccccc2C1=O (stereo unspecified),-141.9*
Fc1ccc(N/N=C/c2ccc(N3CCOCC3)cc2)c(F)c1,-207.5*
CC(=O)c1ccc(OCc2cc(C(=O)NC(C)CCn3cccn3)no2)cc1 (stereo unspecified),-164.3*
COc1ccc(CNc2ccc(C)c(C)c2)cc1,-71.7*
Cc1ccc(C(=O)Nc2nc(=O)n(C(=O)c3ccccc3Cl)s2)cc1,-104.2*
Cc1ccc(/C(N)=N/OC(=O)N2CCOCC2)cc1,-61.8*
C=CCn1c(SCC(C)=O)nc2scc(-c3ccc(C)o3)c2c1=O,-150.0*
Nc1nnc(SCc2coc(-c3ccc(Cl)cc3)n2)s1,-118.2*
O=C(Oc1ccc(-c2ccccc2)cc1)N1CCCCC1,-169.2*
C(=C\c1nc(N2CCCC2)c2ccccc2n1)/c1ccccc1,-105.8*
Cc1cc(C)n2nc(C(=O)NNC(=O)c3ccc(Cl)cc3)nc2n1,-75.7*
CCOC(=O)N1CCC(NC(=O)c2ccc3c(c2)sc2nc(-c4cccc(OC)c4)cn23)CC1,-212.8*
COc1ccc(C(=O)N=c2sc3ccccc3n2C)cc1,-192.9*
COCCn1c(C)cc(C2=NNC(=Nc3ccccc3)SC2)c1C,-79.3*
COc1cc(C(=O)OCC(=O)Nc2cc(C)on2)ccc1OCc1ccccc1Cl,-111.3*
Cc1ccc(NN=C2c3ccccc3-c3ccccc32)cc1,-211.8*
Cc1cs/c(=N\N=C\c2cccc([N+](=O)[O-])c2)n1Cc1ccco1,-97.3*
SMILES,aSyn 5UTR act
CC(Oc1ccc(Cl)cc1Cl)c1nc(-c2ccc(NC(=O)c3ccco3)cc2)no1 (stereo unspecified),-147.2*
Cn1ccnc1SCC(=O)Nc1nc2ccccc2s1,-124.7*
O=C(Nc1ccc2c3c(cccc13)CC2)c1ccco1,-64.7*
CC(=O)c1sc(NC(=O)c2ccc(F)cc2)nc1-c1ccccc1,-95.0*
CCC(=O)NCCc1nc2cc(NC(=O)c3ccc(Cl)cc3)ccc2n1C,-175.1*
O=C1CCCC2=C1C(c1ccco1)Nc1ccc(C(=O)c3ccccc3)cc1N2 (stereo unspecified),-81.1*
Cc1ccsc1CCNC(=O)C1CCC(=O)N(CCc2cccc(F)c2)C1 (stereo unspecified),-102.3*
Cc1noc(C(=O)Nc2cccc(Cl)c2)c1Cl,-78.6*
CCOC(=O)c1cnc2c(ccc3ccccc32)c1NCCO,-95.8*
Cc1nnc(SCc2cccc3ccccc23)s1,-89.8*
CCSc1nnc(NC(=O)c2ccc(Br)s2)s1,-89.3*
O=C(Nc1cccc([N+](=O)[O-])c1)c1ccc2c(c1)OCCO2,-124.0*
Cc1cc2c(cc1C)NC(CC(=O)NCc1ccccc1)C(=O)N2 (stereo unspecified),-77.3*
CCCOc1ccc(/C=N/NC(=O)CSc2ccccn2)cc1OC,-77.3*
C/C(=N\NC(=O)c1c[nH]c2ccccc12)c1ccc(C)s1,-186.3*
O=C(Nc1ccc2c(c1)OCO2)Nc1ccccc1F,-135.9*
O=C1OC(c2ccc(Cl)cc2)/C(=C(/O)c2ccccc2)C1=O (stereo unspecified),-66.5*
CC(C)(C)c1ccc(OCc2cnc(Cl)s2)cc1,-105.2*
O=C(c1nc2ccccc2[nH]1)c1ccccc1[N+](=O)[O-],-73.7*
CC(=O)Nc1ccccc1C(=O)C(=O)Nc1ccc(C)c(F)c1,-264.2*
Cc1ccc(NCCC(=O)c2cccc([N+](=O)[O-])c2)cc1,-151.3*
CCOc1ccc(N2Cc3ncccc3C2=O)cc1,-103.1*
CCN(C(=O)C1=COCCO1)c1nc2c(C)cccc2s1,-83.9*
COc1cccc(C(=O)NCCSc2ccc(F)cc2)c1,-156.9*
Cc1ccc(NC(=O)Nc2ccc3c(c2)nc(C)n3C)cc1C,-126.6*
SMILES,aSyn 5UTR act
O=[N+]([O-])/C=C/c1cn(Cc2ccc(Cl)cc2)c2ccccc12,64.9
Cc1ccc(NC(=S)NNC(=O)c2ccco2)cc1,-74.3*
Cc1cc(C(=O)CSc2cccc[n+]2[O-])c(C)n1-c1ccc(Br)cc1,-150.0*
Cc1ccc(/C=C\c2nccc3c2[nH]c2ccccc23)cc1,-124.8*
CCCN(CCC)CCNC(=O)c1cc2c(=O)n(CC)c3ccccc3c2s1,-173.7*
COc1ccc(CCC(=O)NCCS(=O)(=O)N2CCN(c3ccccc3OC)CC2)cc1,-112.5*
COc1ccc(NC(=O)c2cc(CN3C(=O)c4ccccc4C3=O)ccc2OC)cn1,-85.9*
O=c1cc(NCCc2ccccc2)c2ccccc2o1,-130.4*
COc1ccc(CCNc2nc3ccccc3n3nnnc23)cc1OC,-105.7*
Cn1c(CN2CCCCC2)nc2cc(NC(=O)c3cccc(Br)c3)ccc21,-98.8*
O=C1/C(=C/c2ccncc2)CCC/C1=C\c1ccncc1,-100.9*
CCOC(=O)c1ccc(NC(=O)Nc2ncccc2C)cc1,-102.4*
CCCNc1ccc(C(=O)OCC)cc1[N+](=O)[O-],-82.9*
C/C(=N\Nc1nc2ccccc2[nH]1)c1ccc2c(c1)OCO2,-124.0*
Clc1ccsc1-c1ccnc(-n2cccc2)n1,-62.2*
CCOc1ccc2c(c1)sc(=NC(=O)C1CC1)n2C,-215.2*
CCOc1ccc2nc(NC(=O)Cc3cccs3)sc2c1,-136.9*
O=[N+]([O-])c1ccc(Cl)c(/C=N/NC(=S)Nc2ccccc2)c1,-79.3*
CSc1nsc(SCC(=O)Nc2ccc(C(C)=O)cc2)n1,-261.7*
COc1ccc2c(c1)CCc1c(C(=O)N3CCCc4ccccc43)noc1-2,-65.6*
c1ccc2c(c1)Cc1cc3ccccc3nc1-2,-102.2*
CC1CCCN(C(=O)c2ccc(-c3ccccc3Cl)o2)C1 (stereo unspecified),-135.9*
Cc1ccc(-c2cn3c(n2)SCC3)cc1,-144.5*
c1ccc(-c2cnnc(N3CCCCC3)n2)cc1,-139.6*
CCOC(=O)c1ccc(N=Nc2c(C)c(C#N)c(O)[nH]c2=O)cc1,-73.7*
SMILES,aSyn 5UTR act
CSCCNC(=O)c1ccc2nc(C3CCCCC3)oc2c1,-66.5*
C/C(N)=C(/C#N)C(=O)CSc1nnc(Nc2ccccc2)s1,-125.0*
Cc1ccc2nc(NC(=O)Cn3cc4c(n3)CCCCC4)sc2c1,-108.0*
Fc1ccc(C[n+]2csc3ccccc32)cc1,-108.8*
CCOC(=O)c1cc2c(nc1N)CC(C)(CC)OC2 (stereo unspecified),-100.7*
CCOc1ccc(-c2nnc(NC3=NCCCCC3)o2)cc1,-117.0*
Cc1ccc2nc(SC(C)C(=O)N3CCCCC3)[nH]c2c1 (stereo unspecified),-81.0*
O=C(Nc1ccc(F)cc1)c1ccc2ncsc2c1,-176.3*
O=C(C[n+]1ccc2ccccc2c1)c1ccc(NC(=O)c2ccccc2)cc1,-87.5*
O=C(Nc1cccc(F)c1)c1ccc(Br)o1,-65.7*
COCC(C)NC(=O)c1cc(-c2ccccc2OC)on1 (stereo unspecified),-102.2*
Cc1csc(NC(=O)c2ccc3c(c2)OCO3)n1,-81.0*
